Screens deposited in PubChem BioAssay by several laboratories.
ALR H2O2 inh: inhibitors of human ALR sulfhydryl oxidase, primary screen, biochemical, H2O2 detection, HRP-luminol luminescence, single point | FAD-linked sulfhydryl oxidase ALR (Homo sapiens), P55789 | purified ALR, DTT oxidation | inhibition, % (concentration not given with the values) | 290,000 compounds, 3.8% hits | AID 485317, 2010;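 active means mean replicate inhibition above about 79%, with every replicate also reaching it, limit read from the data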
Target sequence (P55789 whole entry, looked up): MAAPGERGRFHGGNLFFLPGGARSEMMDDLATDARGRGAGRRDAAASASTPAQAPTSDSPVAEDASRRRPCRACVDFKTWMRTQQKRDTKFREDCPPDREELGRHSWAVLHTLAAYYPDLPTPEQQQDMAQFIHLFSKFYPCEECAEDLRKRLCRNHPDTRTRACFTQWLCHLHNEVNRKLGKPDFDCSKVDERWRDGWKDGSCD
PRMT1 FP inh: PRMT1 methyltransferase inhibitors, primary screen, biochemical, fluorescence polarization; Protein arginine N-methyltransferase 1 (Homo sapiens), Q99873; recombinant PRMT1, activity-based probe fluorescence polarization; inhibition, % at 2.79 µM; 370,000 compounds, 1.3% hits; AID 652257, 2013;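 active means inhibition above about 21% made by adding two undisclosed values, limit read from the data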
Target sequence (Q99873 whole entry, looked up): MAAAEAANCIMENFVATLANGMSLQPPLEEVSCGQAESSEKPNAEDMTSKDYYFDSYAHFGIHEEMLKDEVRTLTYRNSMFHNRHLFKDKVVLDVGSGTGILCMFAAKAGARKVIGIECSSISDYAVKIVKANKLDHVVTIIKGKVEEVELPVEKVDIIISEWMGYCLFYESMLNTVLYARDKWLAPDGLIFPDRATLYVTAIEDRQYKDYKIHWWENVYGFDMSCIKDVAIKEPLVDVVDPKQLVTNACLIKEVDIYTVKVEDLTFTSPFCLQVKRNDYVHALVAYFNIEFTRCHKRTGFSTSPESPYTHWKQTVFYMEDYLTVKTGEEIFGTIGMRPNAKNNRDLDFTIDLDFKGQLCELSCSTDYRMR
ABHD5 PLIN5 PPI: ABHD5-PLIN5 interaction inhibitors, primary screen, cell lysate, split luciferase complementation, luminescence. Perilipin-5 (Homo sapiens) + 1-acylglycerol-3-phosphate O-acyltransferase ABHD5 (Homo …. Split G. princeps luciferase complementation, 4 h. inhibition, % at 4 µM. 360,000 compounds, 0.78% hits. AID 602281, 2012;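 active means inhibition above the mean inhibition across every tested compound plus 3 SD, cut at about 22% in these data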;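 further: 0% = DMSO only wells and the 100% control is not disclosed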
LANA-H2B inh: blockers of LANA interaction with H2A/H2B – biochemical, FP readout, HTS, primary screen. Protein LANA1 (Human herpesvirus 8 type P (isolate GK18)), Q9QR71. cell-free LANA-H2A/H2B peptide, fluorescence polarization. inhibition, % (concentration not given with the values). 320,000 compounds, 0.6% hits; in the data active means inhibition mostly above about 10%, no sharp cut-off; inactive means mostly below about 6.7%
rCAG RNA binder: binders of r(CAG) RNA repeats, primary screen, biochemical, fluorescence; r(CAG) RNA repeat, TO-PRO-1 dye displacement fluorescence; inhibition, % at 3 µM; 370,000 compounds, 1.3% hits; AID 651821, 2012;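 active means inhibition above the plate cutoff, the mean of all test compounds on that plate plus 3 SD, cut at about 35% in these data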;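 further: 0% = DMSO alone and 100% = 100 µM mitoxantrone as full dye displacement; higher means more dye released from RNA so lower well fluorescence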
Rtt109 Vps75: inhibitors of C. albicans Rtt109/Vps75 HAT, primary screen, biochemical, ThioGlo CoA-SH fluorescence, plate reader | Histone acetyltransferase RTT109 (Candida albicans (strain SC5314 / ATCC MYA-2876)), … | purified Rtt109/Vps75, 4 h | inhibition, % at 34.9 µM | 330,000 compounds, 0.16% hits | AID 540336, 2011;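 active means inhibition of at least 50% in every replicate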
rCAG binder conf: small molecules binding CAG repeat RNA – biochemical, fluorescence, confirmation; AID 652065, 2013; shares compounds with rCAG RNA binder; r(CAG) RNA repeat, TO-PRO-1 dye displacement fluorescence; inhibition, % at 3 µM; 4,300 compounds, 70% hits;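 active means inhibition above a per-plate cutoff, the mean inhibition of sample wells plus 3 SD, cut at about 35% in these data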;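 further: loss of TO-PRO-1 fluorescence as compound displaces dye from 1x1 AA loop RNA; 0% = DMSO only wells and 100% = 100 µM mitoxantrone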
dCAG dye counter: displacement of TO-PRO-1 from CAG DNA duplex, counter-screen for rCAG RNA repeat binder project, biochemical, fluorescence, TO-PRO-1 dye, d(CAG) DNA oligo; shares compounds with rCAG RNA binder; d(CAG) DNA oligo TO-PRO-1 dye displacement; inhibition, % at 3 µM; 4,300 compounds, 94% hits; AID 652068, 2013;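 active means inhibition above its plate's cutoff, the mean test-well inhibition plus 3 SD, cut at about 4.8% in these data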;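 further: 0% = DNA dye mix with DMSO and 100% = 100 µM mitoxantrone; hits displace the dye from DNA and so lower well fluorescence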
dCAG dye DR: inhibitors of DNA CAG/GTC TO-PRO-1 complex, dose response, counter-screen for rCAG RNA repeat binder project, biochemical, fluorescence, TO-PRO-1 dye | DNA CAG/GTC duplex TO-PRO-1 dye displacement fluorescence | AID 686960, 2013 | shares compounds with rCAG RNA binder | IC50, µM | 250 compounds, 20% hits; in the data active means IC50 below about 10 µM
Numbers without * were called inactive; i = inactive; nt = no result given. Only some compounds are listed: those with a hit (about 5.9% of all), similar ones and a draw of the others.

SMILES | ALR H2O2 inh | PRMT1 FP inh | ABHD5 PLIN5 PPI | LANA-H2B inh | rCAG RNA binder | Rtt109 Vps75 | rCAG binder conf | dCAG dye counter | others
O=C(Nc1cccc(C(F)(F)F)c1)Nc1ccc(N2CCCC2)c(S(=O)(=O)Nc2ccccc2Cl)c1 | -2 | -1 | -20 | 2 | 46* | 1 | 34 | 18*
O=C(CCc1nc(-c2ccccc2F)no1)NCCc1c[nH]c2ccccc12 | nt | 1 | nt | nt | 3 | nt | nt | nt
C[C@H]1CN(c2ccc(N3CCNC[C@@H]3C)cc2C#N)CCN1Cc1ccccc1 | nt | -5 | nt | nt | 5 | nt | nt | nt
CC1(C(=O)NCc2ccccc2Br)CCN1Cc1csc2ccccc12 (stereo not drawn) | nt | -3 | 1 | nt | 1 | nt | nt | nt
CN1OC[C@@H]2CN(C(=O)C3CCCCC3)[C@H](c3ccc(N4CCCCC4)cc3)C[C@@H]21 | nt | -4 | nt | nt | -4 | nt | nt | nt
CCOc1cc(/C=C2/SC(=S)N(Cc3ccccc3)C2=O)ccc1O | 2 | -3 | 0 | -7 | 37* | 1 | 42* | 24*
O=C1/C(=C/c2cccnc2)CCc2c1[nH]c1ccccc21 | -11 | -1 | 7 | -19 | 2 | -1 | nt | nt
Cc1ccc2nc(N(CCCN(C)C)C(=O)CN3C(=O)c4ccccc4C3=O)sc2c1 | nt | 0 | 13 | 1 | 4 | 18 | nt | nt
CCN1/C(=C2/SC(=S)N(NC(C)=O)C2=O)Sc2ccc(OC)cc21 | 67 | 3 | 1 | 1 | 5 | -1 | nt | nt
CCOC(=O)Cc1csc(NC(=O)Nc2cccc(Cl)c2)n1 | 1 | 0 | 1 | 4 | 53* | 1 | 17 | 16*
CC(=O)NS(=O)(=O)c1ccc(N=c2ssc3c2-c2cc(C)c(C)cc2NC3(C)C)cc1 | 99* | -2 | 0 | 0 | 75* | 7 | 59* | 25*
COc1cc(/C=C2\SC(=S)N(NC(=O)c3ccccc3O)C2=O)ccc1O | 99* | 5 | -6 | 2 | 55* | -1 | 34 | 13*
COC(=O)c1[nH]c2ccc(C)cc2c1NC(=O)CN1CCCC(C)(C)C1 | -1 | -2 | 0 | -1 | -1 | 14 | nt | nt
COc1ccc(CCNC(=S)Nc2cccc(C)c2)cc1 | -6 | nt | -5 | -1 | nt | -5 | nt | nt
CC(=O)N1CCC(O)(c2ccc3c(c2)OCO3)CC1 | -33 | -1 | -2 | 2 | 5 | -7 | nt | nt
Cc1cc(NS(=O)(=O)c2ccc(NC(=O)COc3ccccc3C(C)(C)C)cc2)no1 | 45 | 3 | -10 | 0 | 72* | 0 | 58* | 25*
CC(=O)NS(=O)(=O)c1ccc(NC(=O)c2ccc3c(c2)C(=O)N(CCC(C)C)C3=O)cc1 | 92* | 0 | -1 | -2 | 58* | -4 | 59* | 19*
Cc1[nH]c2ccc(OC(F)(F)F)cc2c1CCN1C(=O)c2ccc(C(=O)O)cc2C1=O | 18 | -6 | 4 | -6 | 48* | 1 | 44* | 13*
Cc1ccn(CCC(=O)N2CCCC(N3CCN(c4ccccc4C)CC3)C2)n1 (stereo not drawn) | nt | -5 | 11 | nt | 0 | nt | nt | nt
O=C(NN=C1CCN(Cc2ccccc2)CC1)c1cc2ccccc2cc1O | -3 | -1 | 3 | -7 | 52* | -7 | 57* | 30*
CC(=O)c1sc2nc(CSc3nnnn3-c3ccccc3)[nH]c(=O)c2c1C | 1 | -2 | 1 | -2 | 39* | -3 | 49* | 29*
CC(Sc1nnc(CN2CCCC2)n1Cc1ccccc1)C(=O)Nc1ccc(F)cc1Cl (stereo not drawn) | nt | 0 | -7 | nt | -13 | -3 | nt | nt
Cc1cc(NS(=O)(=O)c2ccc(NC(=O)CCCOc3ccc(Cl)cc3)cc2)no1 | nt | 0 | 2 | -2 | 50* | 4 | 34 | 10*
C/C(=N\NC(=O)c1ccc(Cl)c(S(=O)(=O)Nc2ccccc2Cl)c1)c1ccncc1 | 4 | 0 | -1 | 0 | 51* | 47 | 41* | 11*
Cc1nnc(SC(C(=O)Nc2ccc(Cl)c([N+](=O)[O-])c2)c2ccccc2)[nH]c1=O (stereo not drawn) | 17 | 6 | -5 | -1 | 61* | 4 | 40* | 12*
SMILES | ALR H2O2 inh | PRMT1 FP inh | ABHD5 PLIN5 PPI | LANA-H2B inh | rCAG RNA binder | Rtt109 Vps75 | rCAG binder conf | dCAG dye counter | others
O=C(COc1cccc2ccccc12)Nc1ccc(Cl)cc1C(=O)O | -2 | 4 | -5 | 5 | 68* | 11 | 66* | 19*
NC(=O)C1CCN(c2nc(-c3ccc(F)cc3)cs2)CC1 | 2 | 3 | 2 | -4 | -3 | 0 | nt | nt
Cc1ccc(S(=O)(=O)N2[C@@H](c3ccc(Cl)cc3)C(C(=O)O)=CC[C@H]2c2ccc(Cl)cc2)cc1 | 9 | 4 | -1 | 1 | 82* | -8 | 84* | 53*
N#Cc1c(=O)c2nc(NCCCO)ncc2n2c(=O)c3ccccc3[nH]c12 | -35 | -1 | 4 | 2 | 41* | -11 | 67* | 26* | dCAG dye DR=5.4*
COc1ccc(/C=C(/NC(=O)c2ccco2)C(=O)N2CCc3ccccc32)cc1OC | -5 | -2 | 6 | 0 | -5 | 9 | nt | nt
CNc1cnc(-c2ccsc2)cn1 | nt | 0 | 0 | nt | 4 | nt | nt | nt
Cc1cc(NS(=O)(=O)c2ccc(NC(=S)NC(=O)/C=C/c3ccccc3)cc2)no1 | nt | -1 | -3 | 5 | 71* | -3 | 47* | 17*
CCOC(=O)c1cccc(NC(=O)COc2ccc([N+](=O)[O-])cc2)c1 | -3 | -2 | 6 | -4 | 3 | 13 | nt | nt
NCc1csc(NC(=O)Nc2cccc(Cl)c2)n1 | nt | -4 | -4 | nt | 35* | nt | 10 | 8.4*
